# Results filed as inconclusive are left out. Where a call stands in place of a potency, no number is given. Unmarked numbers belong to inactive results. Activity calls are given as the source filed them. Unless noted, the call rests on the fitted dose curve; in most records, active means well fitted curve in the direction sought with a large enough effect; inconclusive means small, poorly fitted or top-dose-only effect, or another doubt; inactive means no such curve, though single readings can be large; an effect the other way counts as inactive or inconclusive.
# How the values were obtained:
# [1] = qHTS for Inhibitors of Plasmodium falciparum (7G8) proliferation (AID 504316); further: nearly all actives have a fitted effect of over 65% in size; further: potency means the concentration at half of the fitted maximal effect; on activity change, negative = inhibition: series mostly up to about 6.7 µM
# Procedure, shortened: (§1)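 Erythrocytes infected with P. falciparum line (0.3% parasitemia, 2.5% hematocrit final) incubated with compounds 72 h at 37 °C, 5% CO2; SYBR Green lysis buffer added, fluorescence read next day. Normalized to 0.29 uM artemisinin and DMSO.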
# [2] = qHTS for Inhibitors of Plasmodium falciparum (HB3) proliferation (AID 504318); further: nearly all actives have a fitted effect of over 60% in size; further: potency means the concentration at half of the fitted maximal effect
# Procedure, shortened: as §1
# [3] = biological target: Atrial natriuretic peptide receptor 1 (Homo sapiens) (UniProt P16066); experiment: Natriuretic polypeptide receptor (hNpr1) antagonism - Pilot CMLD screen (AID 1347052; calls by dose curve;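 further: HEK293 cells with hNpr1 stimulated by hNppA peptide at 0.1 nM; cGMP level read as GloSensor luciferase luminescence after agonist stimulation; series mostly up to about 9.2 µM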)
# Atrial natriuretic peptide receptor 1 (Homo sapiens), sequence (P16066 whole entry, looked up): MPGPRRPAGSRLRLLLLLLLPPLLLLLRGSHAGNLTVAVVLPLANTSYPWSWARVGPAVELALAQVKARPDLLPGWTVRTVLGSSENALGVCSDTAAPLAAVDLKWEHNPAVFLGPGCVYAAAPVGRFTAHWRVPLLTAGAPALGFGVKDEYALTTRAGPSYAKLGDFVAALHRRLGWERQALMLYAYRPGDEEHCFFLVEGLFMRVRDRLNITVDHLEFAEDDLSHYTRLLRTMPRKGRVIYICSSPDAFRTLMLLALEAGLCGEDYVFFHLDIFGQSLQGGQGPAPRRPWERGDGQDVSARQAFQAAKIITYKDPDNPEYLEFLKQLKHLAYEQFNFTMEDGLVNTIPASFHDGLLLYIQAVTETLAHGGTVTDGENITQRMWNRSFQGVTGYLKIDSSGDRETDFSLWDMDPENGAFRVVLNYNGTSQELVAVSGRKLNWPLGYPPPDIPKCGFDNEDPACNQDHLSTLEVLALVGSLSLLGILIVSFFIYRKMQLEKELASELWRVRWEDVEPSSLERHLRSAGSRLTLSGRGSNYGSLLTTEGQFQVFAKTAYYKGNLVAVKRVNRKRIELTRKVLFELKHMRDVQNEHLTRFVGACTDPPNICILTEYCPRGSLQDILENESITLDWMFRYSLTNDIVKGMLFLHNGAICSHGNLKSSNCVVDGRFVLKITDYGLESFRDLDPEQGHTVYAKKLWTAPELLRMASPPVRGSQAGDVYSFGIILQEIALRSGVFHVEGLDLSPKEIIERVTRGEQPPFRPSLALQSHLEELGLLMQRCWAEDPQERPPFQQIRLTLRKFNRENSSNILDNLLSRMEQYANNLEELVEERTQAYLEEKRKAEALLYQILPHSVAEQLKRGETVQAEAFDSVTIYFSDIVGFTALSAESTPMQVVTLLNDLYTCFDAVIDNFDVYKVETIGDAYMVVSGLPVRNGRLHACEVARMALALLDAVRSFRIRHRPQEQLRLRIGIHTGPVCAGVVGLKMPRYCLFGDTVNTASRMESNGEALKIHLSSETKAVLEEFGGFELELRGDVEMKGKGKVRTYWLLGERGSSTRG
# [4] = biological target: Cytochrome P450 2C9 (Homo sapiens) (UniProt P11712); experiment: qHTS Assay for Inhibitors and Substrates of Cytochrome P450 2C9 (AID 883); further: nearly all actives have a fitted effect of over 60% in size
# Cytochrome P450 2C9 (Homo sapiens), sequence (P11712 whole entry, looked up): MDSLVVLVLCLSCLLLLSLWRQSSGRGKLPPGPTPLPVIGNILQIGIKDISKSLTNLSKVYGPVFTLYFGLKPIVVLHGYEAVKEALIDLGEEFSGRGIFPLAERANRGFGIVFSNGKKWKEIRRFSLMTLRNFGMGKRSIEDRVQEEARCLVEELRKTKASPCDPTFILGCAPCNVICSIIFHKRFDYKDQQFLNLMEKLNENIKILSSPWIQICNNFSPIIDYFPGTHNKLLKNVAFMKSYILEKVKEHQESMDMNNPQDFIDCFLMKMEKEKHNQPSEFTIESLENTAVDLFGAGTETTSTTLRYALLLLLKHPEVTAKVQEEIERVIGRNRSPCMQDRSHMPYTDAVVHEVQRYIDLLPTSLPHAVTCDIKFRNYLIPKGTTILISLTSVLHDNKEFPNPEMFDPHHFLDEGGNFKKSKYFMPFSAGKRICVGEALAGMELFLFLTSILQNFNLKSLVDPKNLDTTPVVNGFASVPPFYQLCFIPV
# Procedure, shortened: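 Signal: luciferase luminescence reporting luciferin produced by CYP2C9. Conditions: 10nM enzyme, Luciferin-H 100uM at KM, 25mM KPO4, 37C, 60 min NADPH-driven reaction. Reference: 57uM sulphaphenazole as 100% inhibition.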
# [5] = biological target: Cytochrome P450 3A4 (Homo sapiens) (UniProt P08684); experiment: qHTS Assay for Inhibitors and Substrates of Cytochrome P450 3A4 (AID 884); further: series mostly up to about 57 µM; nearly all actives have a fitted effect of over 50% in size
# Cytochrome P450 3A4 (Homo sapiens), sequence (P08684 whole entry, looked up): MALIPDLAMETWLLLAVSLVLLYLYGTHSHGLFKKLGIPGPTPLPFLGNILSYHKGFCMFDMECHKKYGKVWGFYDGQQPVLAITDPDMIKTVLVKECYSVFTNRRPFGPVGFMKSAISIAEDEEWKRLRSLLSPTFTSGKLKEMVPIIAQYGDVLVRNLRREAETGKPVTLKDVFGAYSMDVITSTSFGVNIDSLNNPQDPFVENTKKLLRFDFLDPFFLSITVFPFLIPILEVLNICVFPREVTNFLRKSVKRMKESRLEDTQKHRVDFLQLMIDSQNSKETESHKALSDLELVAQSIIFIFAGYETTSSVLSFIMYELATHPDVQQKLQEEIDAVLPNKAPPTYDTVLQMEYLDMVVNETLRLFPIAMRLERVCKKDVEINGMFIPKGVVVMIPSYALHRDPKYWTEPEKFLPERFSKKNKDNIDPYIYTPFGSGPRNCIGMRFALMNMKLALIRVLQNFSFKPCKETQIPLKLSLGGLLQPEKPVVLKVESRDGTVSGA
# Procedure, shortened: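 20 nM human CYP3A4 with 25 uM Luciferin-PPXE (at KM) in 200 mM KPO4, preincubated 10 min with compound; NADPH regeneration started a 60 min RT reaction. Luciferin detected by luminescence, normalized to 57 uM ketoconazole as full inhibition.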
# [6] = biological target: Cytochrome P450 2D6 (Homo sapiens) (UniProt P10635); experiment: qHTS Assay for Inhibitors and Substrates of Cytochrome P450 2D6 (AID 891); further: potency means the concentration at half of the fitted maximal effect; nearly all actives have a fitted effect of over 60% in size
# Cytochrome P450 2D6 (Homo sapiens), sequence (P10635 whole entry, looked up): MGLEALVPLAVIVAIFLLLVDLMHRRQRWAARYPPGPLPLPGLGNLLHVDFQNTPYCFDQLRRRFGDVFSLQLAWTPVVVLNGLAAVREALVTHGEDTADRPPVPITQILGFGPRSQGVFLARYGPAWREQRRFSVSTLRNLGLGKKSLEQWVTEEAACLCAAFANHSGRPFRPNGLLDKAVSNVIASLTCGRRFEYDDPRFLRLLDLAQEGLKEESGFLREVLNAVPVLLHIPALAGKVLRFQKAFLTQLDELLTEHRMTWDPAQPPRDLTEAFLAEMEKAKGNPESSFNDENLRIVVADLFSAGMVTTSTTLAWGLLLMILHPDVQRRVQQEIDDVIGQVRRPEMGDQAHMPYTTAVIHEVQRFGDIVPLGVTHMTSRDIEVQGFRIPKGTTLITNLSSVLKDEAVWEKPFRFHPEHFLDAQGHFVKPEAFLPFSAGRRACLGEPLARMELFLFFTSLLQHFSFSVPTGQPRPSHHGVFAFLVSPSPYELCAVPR
# Procedure, shortened: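 Human CYP2D6 (5 nM) with 30 uM Luciferin-ME EGE (at Km) in 100 mM KPO4, compound preincubated 10 min, then NADPH regeneration system for 60 min at room temperature. Luciferin read by luminescence; normalized to 1.43 uM quinidine.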
# [7] = biological target: Cytochrome P450 2C19 (Homo sapiens) (UniProt P33261); experiment: qHTS Assay for Inhibitors and Substrates of Cytochrome P450 2C19 (AID 899); further: nearly all actives have a fitted effect of over 60% in size
# Cytochrome P450 2C19 (Homo sapiens), sequence (P33261 whole entry, looked up): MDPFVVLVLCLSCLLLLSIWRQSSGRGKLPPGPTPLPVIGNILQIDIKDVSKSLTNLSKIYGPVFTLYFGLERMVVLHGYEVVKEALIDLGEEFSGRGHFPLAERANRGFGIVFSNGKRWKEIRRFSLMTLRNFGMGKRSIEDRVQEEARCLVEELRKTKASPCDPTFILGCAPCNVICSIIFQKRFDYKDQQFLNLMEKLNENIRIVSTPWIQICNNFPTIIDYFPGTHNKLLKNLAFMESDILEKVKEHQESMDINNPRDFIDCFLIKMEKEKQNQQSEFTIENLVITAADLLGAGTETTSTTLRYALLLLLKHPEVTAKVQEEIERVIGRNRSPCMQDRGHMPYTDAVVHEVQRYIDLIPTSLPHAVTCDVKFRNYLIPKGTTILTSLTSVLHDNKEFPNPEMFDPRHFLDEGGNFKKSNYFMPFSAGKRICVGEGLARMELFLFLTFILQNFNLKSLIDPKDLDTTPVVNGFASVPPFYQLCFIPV
# Procedure, shortened: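 Signal comes from luciferase acting on luciferin released by CYP2C19-mediated hydroxylation of Luciferin-H EGE, 10uM (KM). Assay mix: 5nM enzyme, 50mM KPO4; 60 min at 37C with NADPH regeneration. Data normalized against 57uM ketoconazole.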
# [8] = qHTS for Inhibitors of Plasmodium falciparum (CP250) proliferation (AID 504320); further: potency means the concentration at half of the fitted maximal effect
# Procedure, shortened: as §1
structure (smiles),measurement,setting,value
C=CCCC1(C(=O)c2ccccc2)C(=O)C(CC=C(C)C)=C(OC)C(CC=C(C)C)(CCC=C(C)C)C1=O (stereo unspecified),Potency,[1],1510 nM (active)
same,Potency,[2],1690 nM (active)
same,Potency,[3],inactive
CCCCCCCC1=CC2=CC(=O)C(C)(O)C(=O)C2=CN1CCCC (stereo unspecified),"activity change, negative = inhibition",[4],13.4% [at 11.4 µM]
same,"activity change, negative = inhibition",[5],-26.9% [at 11.4 µM]
same,Potency,[6],3160 nM (active)
same,"activity, negative = inhibition",[7],80.9% [at 11.4 µM]
same,Potency,[1],inactive
same,Potency,[2],inactive
same,Potency,[8],inactive
same,Potency,[3],inactive
C=CC[C@@H]1C=C[C@H](ON=C[C@@H](C)[C@H](OCc2ccccc2)C(C)C)[C@H](CO)O1,Potency,[1],inactive
same,Potency,[8],inactive
same,Potency,[3],inactive
C[C@H]1C=CCC(=O)N[C@@H](c2ccccc2)[C@@H](C)C=CCC(=O)N[C@@H]1c1ccccc1,Potency,[1],426 nM (active)
same,Potency,[2],1510 nM (active)
same,Potency,[8],inactive
same,Potency,[3],inactive
COC(=O)CC1OC1[C@H](C)[C@@H](OC)C(C)C (stereo partly specified),Potency,[1],1690 nM (active)
same,Potency,[8],inactive
same,Potency,[3],inactive
CCN1C(=NCc2cc(OC)c(OC)c(OC)c2)NC(c2cccc(F)c2)C(C(=O)OC)=C1C (stereo unspecified),Potency,[1],849 nM (active)
same,Potency,[8],inactive
same,Potency,[3],inactive
C=C(C(C)=O)C(O)c1ccc(Cl)cc1 (stereo unspecified),Potency,[1],inactive
same,Potency,[2],inactive
same,Potency,[8],inactive
same,Potency,[3],inactive
C=CC[C@@H]1C=C[C@H](ON=C(C)CCN2CCc3nc(CC)c(CC)cc3C2)[C@H](CO)O1,Potency,[1],1690 nM (active)
same,Potency,[8],inactive
same,Potency,[3],inactive
COC(=O)[C@@H](O)CC[C@@H](C)Cc1c(OC)c(OC)c(C)c(OC)c1OC,Potency,[1],inactive
same,Potency,[2],inactive
same,Potency,[8],inactive
same,Potency,[3],inactive
CC(C)OC(=O)[C@H](C)NC(=O)N1CCc2nc(COc3ccccc3)c3c(c2C1)CO[C@@H](C)C3,Potency,[1],1350 nM (active)
same,Potency,[2],2620 nM (active)
same,Potency,[8],inactive
same,Potency,[3],inactive
CCCCn1c(C)cc2c(c1=O)[C@H]1O[C@](CCCC)(Cc3cc(C#N)ccc31)O2,Potency,[1],1900 nM (active)
same,Potency,[8],inactive
same,Potency,[3],inactive
CC1=C[C@@H](COc2ccccc2)O[C@@]2(C1)C(=O)N(Cc1ccccc1)c1ccccc12,Potency,[1],757 nM (active)
same,Potency,[8],inactive
same,Potency,[3],inactive
COc1ccc([C@]23Cc4c(ccc5ccccc45)[C@H](O2)c2c(cc(-c4ccccc4)oc2=O)O3)cc1,Potency,[1],inactive
same,Potency,[8],inactive
same,Potency,[3],inactive
C#CCN1C(=O)[C@]2(O[C@H](COc3ccccc3)CC3=CCCC32)c2c(Br)cccc21 (stereo partly specified),Potency,[2],inactive
same,Potency,[3],inactive
C=CCOCCC=C1c2ccccc2[C@@H](OC)[C@@H]1C,Potency,[1],1510 nM (active)
same,Potency,[8],inactive
same,Potency,[3],inactive
C[C@]12C[C@@](C)(C=C1C=Cc1ccc(F)cc1)C(=O)C[C@H]2c1ccc(F)cc1,Potency,[2],1690 nM (active)
same,Potency,[3],inactive
CCN1C(=NCc2cc(OC)c(OC)c(OC)c2)NC(c2cccc(C(F)(F)F)c2)C(C(=O)OC)=C1C (stereo unspecified),Potency,[1],1900 nM (active)
same,Potency,[8],inactive
same,Potency,[3],inactive
COC(=O)C1=C[C@@]2(c3ccc(OC)cc3[C@@H](OC)[C@@H]2C)[C@@H]2C=C[C@@H]1C2,Potency,[1],inactive
same,Potency,[8],inactive
same,Potency,[3],inactive
CC1(C)CC(=O)C2=C(C1)O[C@@]1(CCCCN3C(=O)c4ccccc4C3=O)Cc3c(ccc4ccccc34)[C@H]2O1,Potency,[1],1510 nM (active)
same,Potency,[8],inactive
same,Potency,[3],inactive
COC(=O)C1=C(C)N(Cc2ccccc2)C(=NCc2ccc(OC)cc2)NC1c1cccc(F)c1 (stereo unspecified),Potency,[2],inactive
same,Potency,[3],inactive
C[C@@H]1CC[C@H]2C(=O)N(Cc3ccc(Cl)cc3)C[C@@H](O)CN2[C@H]1c1cccc(Br)c1,Potency,[1],1510 nM (active)
same,Potency,[8],inactive
same,Potency,[3],inactive
C[C@H]1CC[C@H]2C(=O)O[C@H](COc3ccc(C(C)(C)C)cc3)CN2[C@H]1c1ccc(Br)cc1,Potency,[2],3290 nM (active)
same,Potency,[3],inactive
Brc1ccc2c(c1)c1cc(Br)ccc1n2CC1CO1 (stereo unspecified),Potency,[1],1690 nM (active)
same,Potency,[8],inactive
same,Potency,[3],inactive
C[C@@H]1C[C@](C)(C(=O)c2ccco2)C=C1c1ccco1,Potency,[1],inactive
same,Potency,[8],inactive
same,Potency,[3],inactive
CC1(OC(=O)C2CCCC2)C(=O)C=C2C=C(c3ccsc3)N(C3CCCCC3)C=C2C1=O (stereo unspecified),Potency,[1],inactive
same,Potency,[8],inactive
same,Potency,[3],inactive
C=CCN=C1N[C@H](c2ccc(Br)cc2)C(C(=O)OC)=C(C)N1Cc1ccccc1,Potency,[2],inactive
same,Potency,[3],inactive
COc1ccc2c(c1)O[C@@H](c1ccc3c(c1)OCO3)[C@H](OC(=O)Nc1cc(OC)c(OC)c(OC)c1)C2=O,Potency,[1],1690 nM (active)
same,Potency,[8],inactive
same,Potency,[3],inactive
N#Cc1ccc2c(c1)C[C@]1(CCCCN3C(=O)c4ccccc4C3=O)Oc3c(c(=O)oc4ccc(F)cc34)[C@@H]2O1,Potency,[1],1510 nM (active)
same,Potency,[8],inactive
same,Potency,[3],inactive
O=C1c2ccccc2C(=O)N1CCCC[C@]12Cc3ccccc3[C@H](O1)c1c(c3ccccc3oc1=O)O2,Potency,[1],1510 nM (active)
same,Potency,[8],1690 nM (active)
same,Potency,[3],inactive
COC(=O)c1ccc(CN2C(=O)[C@@]3(CC(C)=CC[C@@H](COc4ccccc4)O3)c3c(Br)cccc32)cc1,Potency,[2],1510 nM (active)
same,Potency,[3],inactive
CCC(=O)N1C2=C(c3ccccc3[C@@H]1CC(=O)Nc1ccc3ccccc3c1)[C@H]1C(=O)N(c3ccccc3)C(=O)[C@@H]1[C@H](C)C2,Potency,[1],1510 nM (active)
same,Potency,[8],inactive
same,Potency,[3],inactive

# From PubChem BioAssay (NCATS)
